For one assay, the system named is CRL-7250. Nature of the assay: Cytotoxic Profiling of Annotated Libraries Using Quantitative High-Throughput Screening (AID 1296008). For max response: % is set by controls: 0 for no effect and ±100 for the full control effect. Note: potency is the fitted concentration of half-maximal effect. As to conditions: Five cell lines viability, CellTiter-Glo ATP luminescence, 48-72 h; max response: hits give low values. The method, boiled down: (§1)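 Compounds were pin-transferred onto cells and incubated 48 or 72 hr at 37 degree Celsius, 95% humidity. CellTiter-Glo was added, plates sat 10 min at room temperature, then ATP-coupled luminescence was imaged as the viability read-out.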
On the technique in general: Cellular ATP, detected with luciferase, serves as a proxy for viable cell number.

A further assay concerns HEK293. Described as above. Conditions: Five cell lines viability, CellTiter-Glo ATP luminescence, 48-72 h; max response: hits give low values. The method, boiled down:
as §1

The next assay relates to HaCat. Described as above. As to conditions: Five cell lines viability, CellTiter-Glo ATP luminescence, 48-72 h; max response: hits give low values. The method, boiled down: as §1
A further assay relates to KB-3-1. Described as above. As to conditions: Five cell lines viability, CellTiter-Glo ATP luminescence, 48-72 h; max response: hits give low values. The method, boiled down: as §1
In assay [1] the test system is NIH3T3. Described as above. As to conditions: Five cell lines viability, CellTiter-Glo ATP luminescence, 48-72 h; max response: hits give low values. In outline:
as §1

Assay [2] deals with NIH3T3. Nature of the assay: qHTS assay to identify novel small-molecules to repurpose for Merkel cell carcinoma treatment (AID 1296009). Conditions: MCC and control cell lines, CellTiter-Glo viability, 72 h; at 44.8 µM (top of the series) unless noted. In outline:
(§2)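 qHTS format: cells treated with library compounds in DMSO across 8 (NPC) or 11 (MIPE) concentrations. Readout after 72 hr at 37 degree celsius was CellTiter-Glo luminescence.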
Background: In qHTS, concentration-response curves come from the screen itself.

Another assay deals with HEK293T. The description is as above. As to conditions: MCC and control cell lines, CellTiter-Glo viability, 72 h; at 44.8 µM (top of the series) unless noted. In outline: as §2

Records with an inconclusive call do not appear. Values without a mark were called inactive. Activity calls are given as the source filed them. Calls come from the whole dose curve; as a rule, active = well fitted inhibition curve with a large enough effect; inconclusive = small, poorly fitted or top-dose-only effect; inactive = flat fitted curve, though single readings scatter.
Note: nearly all actives have a fitted effect of over 60% in size.

On to `CC(=O)OC1(C)CC(O)C2(O)C=COC(OC3OC(CO)C(O)C(O)C3O)C12` (configuration not stated), for which the outcome with CRL-7250 and in the assay with NIH3T3 [1] was inactive. Moreover, the max response is 4.36% with HEK293, 0.0573% in the assay on HaCat and 3.54% in the assay on KB-3-1. For the same compound, the outcome with NIH3T3 [2] was “inactive [at 17.4 µM]”.
With `CC1(C)C=Cc2c(ccc3c2N=C2C(C)(C)[C@@H]4C[C@]56CCCN5C(=O)[C@@]4(C[C@]23O)NC6=O)O1`, the max response in the assay with CRL-7250 was 3.82%; in the assay with HaCat, 3.57%; with NIH3T3 [1], -4.67%. Further, the outcome with HEK293 and in the assay with KB-3-1 was inactive. The outcome in the assay with HEK293T was “inactive [at 17.4 µM]”.
On to `C=C1CCC2(OC1)OC1CC3C4CC=C5CC(O)CC(O[C@@H]6OC[C@H](OC(=O)C(O)C(C)CC)[C@H](O)[C@H]6O[C@@H]6O[C@@H](C)[C@H](O)[C@@H](O)[C@H]6O)C5(C)C4CCC3(C)C1C2C` (some centres not stated), for which the max response with CRL-7250 is -2.78%; in the assay with HEK293, -1.63%; in the assay with HaCat it was -7.88%. Further, the outcome in the assay with KB-3-1 and in the assay on NIH3T3 [1] was inactive. Further, the outcome in the assay on NIH3T3 [2] is “inactive [at 9.27 µM]”.
Take `O=C(Nc1cc(-c2ccccc2)nn1-c1ccccc1F)c1ccc([N+](=O)[O-])cc1`: the results for the max response with CRL-7250, in the assay with HaCat and in the assay with KB-3-1 were -9.65%, 2.32% and -2.53%, respectively. Besides, the Potency in the assay with HEK293 was 23.1 µM (active). Besides, the compound was classed as inactive in the assay on NIH3T3 [1] and with NIH3T3 [2].
Turning to `C=CC(C)(CCC=C(C)C)O[C@@H]1O[C@H](CO)[C@@H](O)[C@H](O)[C@H]1O` (some centres not stated), the max response in the assay on CRL-7250 was -23.7%; in the assay on HEK293, -6.28%; in the assay with HaCat, -2.03%; with KB-3-1, 6.36%. Also, the call with NIH3T3 [1] and with NIH3T3 [2] was inactive.
For `C/C=C/C=C/C=C/C(=O)O[C@@H]1C=C(CO)[C@](O)(CO)[C@@]2(C)CCCC(C)(C)[C@H]12`, the max response with CRL-7250 is -5.67%; with HaCat, -1.12%. Also, the Potency with HEK293 is 12.8 µM (active). The compound was called inactive with KB-3-1, with NIH3T3 [1] and in the assay with NIH3T3 [2].
As for `C[C@H]1[C@@H](O)[C@H](O)C2[C@]3(C)C([C@@H](O)[C@H]4OC(=O)[C@@H]1[C@@]24C)[C@](C)(O)C=C[C@H]3O[C@@H]1O[C@H](CO)[C@@H](O)[C@H](O)[C@H]1O` (some centres not stated), the max response was 0.954% in the assay with CRL-7250, -1.06% in the assay with HEK293, -2.23% with HaCat and 8.84% with KB-3-1. In addition, the outcome in the assay with NIH3T3 [1] was inactive. For the same compound, the outcome in the assay with NIH3T3 [2] was “inactive [at 17.4 µM]”.
On to `COc1cc(/C=C/C(=O)O[C@@H]2O[C@H](CO)[C@@H](O)[C@H](O)[C@H]2O)ccc1O`, for which the max response in the assay with CRL-7250 was 2.76%; in the assay with HaCat, 3.8%; in the assay with KB-3-1, -1.87%; in the assay on NIH3T3 [1], 0.679%. In addition, the result with HEK293 and with HEK293T was inactive.
For `COc1ccc(-n2c(=O)[nH]c3cc(C(=O)NCc4ccc(Cl)cc4)sc3c2=O)nc1OC`, the max response in the assay with CRL-7250 was 1.31%; in the assay on HEK293, 2.86%; in the assay on HaCat, -5.79%; in the assay with KB-3-1 it was 2.11%. For the same compound, the result in the assay on NIH3T3 [1] and in the assay on NIH3T3 [2] was inactive.
For the compound `CN(C)C(=O)C(O)C(Cc1ccccc1)NC(=O)c1cc2cc(Cl)ccc2[nH]1` (configuration not stated), the result in the assay with CRL-7250, in the assay with HEK293 and in the assay with HEK293T was inactive. Moreover, the max response in the assay on HaCat was -1.1%; in the assay on KB-3-1 it was 5.45%; with NIH3T3 [1] it was -2.44%.
In the case of `O=C(/C=C/N1C[C@@H]2C[C@@H]1CN2c1ccccn1)c1ccccc1O`, the outcome with CRL-7250, in the assay on KB-3-1, in the assay on NIH3T3 [1] and in the assay on NIH3T3 [2] was inactive. The max response in the assay with HEK293 was 4.78%; in the assay with HaCat, 3.55%.
On to `CC(C)CC[C@@H](O)[C@](C)(O)[C@H]1CC[C@@]2(O)C3=CC(=O)[C@@H]4C[C@@H](O)[C@@H](O)C[C@]4(C)[C@H]3CC[C@]12C`, for which the max response in the assay with CRL-7250 was -1.43%; with HEK293 it was 3.83%; in the assay on HaCat, 4.07%. For the same compound, the call in the assay on KB-3-1, in the assay on NIH3T3 [1] and in the assay with NIH3T3 [2] was inactive.
`CC(C)=CC1C[C@](C)(O)[C@@H]2[C@H]3CCC4[C@@]5(C)CC[C@H](O[C@@H]6OC[C@H](O)[C@H](O[C@@H]7O[C@H](CO[C@@H]8O[C@H](CO)[C@@H](O)[C@H](O)[C@H]8O)[C@@H](O)[C@H](O)[C@H]7O)[C@H]6O[C@@H]6O[C@@H](C)[C@H](O)[C@@H](O)[C@H]6O)C(C)(C)[C@@H]5CC[C@@]4(C)[C@@]34CO[C@@]2(C4)O1` (some centres not stated): the max response in the assay on CRL-7250 is -1.09%; in the assay on HEK293 it was -3.55%; in the assay with HaCat, 4.88%. The compound was classed as inactive in the assay on KB-3-1 and in the assay with NIH3T3 [1]. The outcome with NIH3T3 [2] was “inactive [at 9.27 µM]”.
Consider `Cc1ccc2nc(NC(=O)CSc3nc4c(c(=O)n3-c3ccc(F)cc3)SCC4)sc2c1`, for which the max response with CRL-7250 is -14.2%; with HEK293, -0.604%; in the assay with HaCat, 1.13%; in the assay on KB-3-1, 9.39%. Further, the outcome in the assay on NIH3T3 [1] and in the assay on NIH3T3 [2] was inactive.
For the compound `COC(=O)[C@H](Cc1ccc([N+](=O)[O-])cc1)NC(=O)c1cccc2ccccc12`, the max response in the assay with CRL-7250 was -4.16%; with HaCat it was -4.67%; with NIH3T3 [1] it was -1.76%. Also, the result in the assay with HEK293, in the assay on KB-3-1 and in the assay on HEK293T was inactive.
With `CC1=CC[C@@]2(C)CC[C@@](O)(C(C)C)[C@@H]2[C@@H](O)C1`, the max response with CRL-7250 was 2.53%; with HEK293 it was 0.0265%; in the assay with HaCat, 1.77%. Moreover, the compound was called inactive in the assay with KB-3-1, in the assay on NIH3T3 [1] and in the assay with NIH3T3 [2].
As to `C/C=C(\C)C1C(C)=CC2CCC(OS(=O)(=O)O)C(C)C2C1/C=C/C=C/C(=O)O` (configuration not stated), the result in the assay with CRL-7250 and in the assay on HEK293 was inactive. The values for the max response with HaCat, in the assay on KB-3-1 and with NIH3T3 [1] were -12.6%, 7.13% and -0.702%, respectively. Also, in the assay with HEK293T, the outcome was “inactive [at 17.4 µM]”.
